Reference: ChEMBL document CHEMBL3988442, “University of Dundee, Small-Polar-MMV Screening Library” (2021)
Screen size: about 48,000 compounds; about 13,000 (27%) showed an effect of 50% or more. The list shows a part of the results.

Each compound was assayed on Wolbachia pipientis (assay: Anti-Wolbachia Cell-Based Screen). Settings: 5 µM.
Assay type: functional
Design: scale not given: in the data most compounds retested in dose-response had high values

| Structure (SMILES) | Percent Effect [%] |
| --- | --- |
| COc1cc(N2CCC3(CCCN3Cc3ccn(C)n3)CC2)ncn1.O=C(O)C(F)(F)F | -11.95 |
| CC(C)(C)c1ncc(C(=O)NCCNC(=O)Cc2ccccc2)s1 | 94.92 |
| O=C1CCC2(CCN(Cc3ccoc3)CC2)N1OCc1ccccc1F | -6.682 |
| Cc1ccc(-c2c[nH]c([C@@H]3COCCN3Cc3cccnc3)n2)cc1 | -11 |
| O=C(C1CCCC1)N1CC2(CCNC2)OCc2ccccc21 (stereo not given) | 106 |
| Cc1nc2ccccc2nc1CN1CCCCC1Cn1cncn1 (stereo not given) | -2.917 |
| Cn1ccc(CN2CCC3(CC2)CC(Nc2ccccn2)CO3)n1.O=C(O)C(F)(F)F (stereo not given) | -6.155 |
| Cc1cnn(-c2cccc(N3CCCCC3)n2)c1 | -2.755 |
| Fc1cccc(-c2nnn3c2COC(CNCc2ccsc2)C3)c1.O=C(O)C(F)(F)F (stereo not given) | -5.927 |
| C=C(C)COc1cccc(CNC(CC(C)C)c2ncnn2C)c1 (stereo not given) | -17.42 |
| Cc1cc(CN(C)Cc2ncc(C(C)(C)C)o2)no1 | 71.54 |
| CC(C)COCCC(=O)NCCC(=O)N1CCN(c2ccccn2)CC1 | 140.4 |
| CN1CC2(CCN(C(=O)Cc3ccc(O)c(F)c3)CC2)CC1=O | -5.557 |
| CC(=O)NCc1noc2c1CN(Cc1ccsc1)CC2 | -0.8794 |
| CN(Cc1ccccn1)C1COC2(CCN(Cc3nccs3)CC2)C1 (stereo not given) | -7.584 |
| CCOCC(=O)NCCc1nc(C)cc(C(F)(F)F)n1 | 110.5 |
| CN(Cc1ccoc1)c1ccc(-c2nccn2C)nn1 | -4.933 |
| O=C(Nc1ccc(N2CCCCC2)cn1)C1CCCN1C(=O)C1CC1 (stereo not given) | 5.13 |
| O=C(c1nn(-c2ccccc2F)cc1O)N1CCCC1 | -1.057 |
| O=C(c1ccoc1)N1CCCC1C1CCN(Cc2ccccc2)CC1 (stereo not given) | -51.53 |
| Cc1nonc1CN(C)c1nc(-c2ccco2)nc2c1CCN(C)CC2 | 97.89 |
| Cc1ccccc1C(=O)CN1C(=O)c2ccccc2CS1(=O)=O | -19.77 |
| O=C(c1ccnnc1)N1CCc2onc(CN3CCCC3)c2C1 | -11.85 |
| O=C(NCC(c1cccs1)N1CCOCC1)c1ccc(F)cc1Cl (stereo not given) | -4.405 |
| COCCN1CCCn2cnc(CN(C)C(C)C)c2C1.O=C(O)C(F)(F)F.O=C(O)C(F)(F)F | 1.891 |

| Structure (SMILES) | Percent Effect [%] |
| --- | --- |
| CC(C)(C)c1nnc2n1C(C(=O)N1CCN(c3ncccn3)CC1)CC2 (stereo not given) | 115.5 |
| CCOCc1ccccc1NC(=O)NCC(c1cnn(C)c1)N(C)C (stereo not given) | -8.458 |
| CC1c2ncc(CN3CCN(C)CC3)n2CCN1Cc1cccnc1.O=C(O)C(F)(F)F.O=C(O)C(F)(F)F.O=C(O)C(F)(F)F.O=C(O)C(F)(F)F (stereo not given) | 3.329 |
| Cc1ccc(N2CCCN(C(=O)c3cc(Cl)c[nH]3)CC2)nn1 | -5.212 |
| O=C(c1cccnc1)N1C[C@@H]2CC[C@H](C1)N(Cc1cccc(Cl)c1F)C2 | -33.46 |
| O=S(=O)(c1cc(F)cc(F)c1)N1CCC(Oc2ccc(Cl)cn2)CC1 | 14.51 |
| CCN1CC(C(=O)N2CCC(Oc3ccccc3Cl)CC2)CC1=O (stereo not given) | 19.99 |
| Cc1n[nH]c(C)c1CNC(=O)N(Cc1ccccc1)CC(C)(C)O | -20.3 |
| CC(C)OCc1ncn2c1CN(Cc1cnn(C)c1)CCC2.O=C(O)C(F)(F)F | -6.941 |
| CC(=O)NCCCC(=O)NC1(c2ccc(Cl)c(Cl)c2)CC1 | -4.491 |
| CC(C)c1nnc(NCCS(C)(=O)=O)s1 | -6.765 |
| Cc1nn(C)c(C)c1C1COCCN1C(=O)CC(C)(C)C (stereo not given) | -9.995 |
| CC(C)c1ccc(S(=O)(=O)N2CCCC3(CCCN3S(C)(=O)=O)C2)cc1 (stereo not given) | 108.3 |
| CCS(=O)(=O)N1CCC2(CC1)CC(OCC1CC1)CO2 (stereo not given) | -14.92 |
| Clc1ccc(OCCc2cc(C3CCN(c4ncccn4)C3)n[nH]2)cc1 (stereo not given) | 119.6 |
| O=C(c1ncc(F)cc1F)N1CCC(c2ncc[nH]2)CC1 | 114.8 |
| C[C@@H]1CN(C2CCN(Cc3nn(C)c4cccc(Cl)c34)CC2)C[C@H](C)O1 | 24.58 |
| Cc1cccnc1NC(=O)CSc1ccc2c(c1)OCCO2 | -1.464 |
| COC(=O)C1CCN(C(=O)NCC(C)Cc2cccs2)CC1 (stereo not given) | -16.38 |
| COc1ccc(F)c(-c2nccn2CCN2CCCC2)c1 | -4.269 |
| Cc1cc(CC(=O)N(C)Cc2cccc(OC(C)C)c2)n[nH]1 | 0.9226 |
| O=C([C@H]1C[C@@H]2CN(c3ncc(F)cn3)C[C@H]1O2)N1CCCC1 | 104.9 |
| OCCn1nccc1C1CCN(CCCOc2ccc(F)cc2)CC1 | -1.646 |
| C[C@@H]1CN(C2Cc3ccccc3C2)CC[C@@]1(O)C1CCOCC1 | 82.39 |
| CCc1nc(C2CCCN2C(=O)CCCn2cncn2)no1 (stereo not given) | 114.2 |

| Structure (SMILES) | Percent Effect [%] |
| --- | --- |
| CC(CC#N)NC(=O)c1cc(Br)c2c(c1)OCCO2 (stereo not given) | 3.147 |
| O=C(N[C@]12CC1CN(C(=O)c1ccco1)C2)c1cccc(F)c1 (stereo not given in full) | -50.8 |
| NC(=O)c1c(NC(=O)C2CCCO2)sc2c1CCc1ccccc1-2 (stereo not given) | 117 |
| CC(=O)N(c1ccc(C)cc1)c1nc(CN2CCCC(C)C2)cs1 (stereo not given) | 4.19 |
| O=C(CCO)N1C[C@H]2CC[C@@H]1CN(C1Cc3ccccc3C1)C2 | 7.309 |
| CNc1cc(C)nc(N2C[C@@H](C(=O)O)[C@H](C3CC3)C2)n1 | 7.259 |
| Cc1ccc(-n2nc3n(c2=O)CCN(C(=O)c2ccc(Cl)cc2)C3)cc1 | 122 |
| CSCCCNc1nccc(-c2cc(C(=O)O)ccn2)n1 | -11.9 |
| O=C(NC1CC1)[C@@H]1C[C@@H]2CCN(Cc3ccoc3)C[C@@H]2O1.O=C(O)C(F)(F)F | 102.1 |
| COC1CCN(S(=O)(=O)N2C[C@H](c3ccccc3)[C@@H](N)C2)CC1 | -9.837 |
| CN(C)CCO[C@H]1CN(C(=O)c2ccc3c(c2)OCO3)[C@@H]2COC[C@H]12 | -7.678 |
| CC1(C(=O)Nc2ccc(F)c(-n3cccc3)c2)CCOCC1 | -9.431 |
| CCCS(=O)(=O)N1CCC2(CC(C(=O)NCc3cccnc3)=NO2)C1 (stereo not given) | -9.91 |
| CCn1nc2c(cc1=O)CN(CC1CCCCO1)CC2 (stereo not given) | -5.782 |
| CCc1cccc(CC(=O)NC2CCN(C(=O)NC(C)(C)C)CC2)c1 | -13.61 |
| CC(C)c1nnc2n1CCN(C(=O)c1ccc(OCC(N)=O)cc1)C2 | -11.93 |
| Cc1nc2c(c(NCC(c3ccccc3C)N(C)C)n1)CCNC2 (stereo not given) | 96.84 |
| CN(C)C(=O)CN1CCOCC2(CCN(CC3CCOC3)CC2)C1.O=C(O)C(F)(F)F.O=C(O)C(F)(F)F (stereo not given) | -17.88 |
| Cc1cc(CC2COc3ccccc3C2)cnc1N (stereo not given) | -19.29 |
| CC1COc2ccccc2N1C(=O)c1cscn1 (stereo not given) | -0.3654 |
| Cc1cc(CNS(=O)(=O)CCCC#N)ccc1N(C)C | 89.17 |
| CCN(C)C[C@@H]1CN(Cc2cnc3c(S(C)(=O)=O)cnn3c2)C[C@@H]1CO | -15.72 |
| N#Cc1ccc(-c2nnc(CSCCN3CCOCC3)o2)cc1 | -12.22 |
| CC1=C[C@@H](CN2CCC(O)CC2)[C@H](C(C)C)C[C@H]1Cc1nnc(C)o1 | 4.973 |
| CN(Cc1n[nH]c(=O)n1Cc1ccccc1F)S(C)(=O)=O | -17.4 |

| Structure (SMILES) | Percent Effect [%] |
| --- | --- |
| CCNC(=O)Cc1c(C)nc2c(c1C)c(=O)[nH]n2C | -13.5 |
| COc1ccccc1CNCCc1cccc(C(N)=O)c1 | -10.3 |
| Cc1cnn(C2CCCN(C(=O)CCCc3ccccn3)C2)c1 (stereo not given) | 102.3 |
| C[C@@H]1CN(S(=O)(=O)N2CCCC2)CC[C@@]1(O)C1CCOCC1 | -9.489 |
| CCCNC(=O)C1CCN(CC2(O)CCC(C)CC2)CC1 (stereo not given) | -9.033 |
| CCc1cnc(N2C[C@H]3C[C@H](C(=O)NC)[C@@H](C2)O3)nc1 | 2.577 |
| O=C(NCC1CCOC1)c1cc(-c2ccc(F)cc2)[nH]n1 (stereo not given) | -3.417 |
| CC(=O)N1CCN2C(=O)N(Cc3ccc(F)cc3)C[C@H]2C1 | -0.8027 |
| Cc1ccnc(OC[C@]23COC[C@H]2CN(C(=O)Cc2ccsc2)C3)n1 | 106.6 |
| CCc1ccc(C2CCCN2C(=O)CNC(=O)CCC(C)C)o1 (stereo not given) | 9.018 |
| Cn1cc(C(=O)N[C@@H]2CN(Cc3ccc(F)cc3)[C@@H]3CCCO[C@@H]32)cn1.O=C(O)C(F)(F)F | -4.433 |
| Cc1cc(CNC(=O)c2cccs2)ccc1S(C)(=O)=O | -1.482 |
| O=C(O)C(F)(F)F.O=C1CC2(CCCCN2C(=O)c2ccncc2)CN1CC1CC1 (stereo not given) | 106.2 |
| CC(=O)Nc1ccc(OCc2noc(C(=O)N3CCCC3)n2)cc1 | 120.5 |
| CC(C)c1noc(CN(C)C(c2ccc(F)cc2)c2cccnc2)n1 (stereo not given) | 7.35 |
| O=C(NCC(O)c1ccsc1)c1sccc1OC(F)F (stereo not given) | -10.31 |
| NC(=O)[C@@H]1Cc2ccccc2CN1CCc1cccs1 | -22.09 |
| CCc1cnc(N)nc1N1CCN(C(C)=O)CC1 | -3.404 |
| O=C1CC(c2ccc(C(=O)O)cc2)c2ncn(-c3cccc(F)c3)c2N1 (stereo not given) | 4.592 |
| Cc1cc(CN2CCc3nn(C)c(=O)cc3C2)no1 | -29.82 |
| Cc1ccc(N2CCCN(C(=O)c3c(C)oc(C)c3C)CC2)nn1 | 8.16 |
| Cc1cc(N(C)C)nc(N2CCCC2c2cc(C)on2)n1 (stereo not given) | 41.35 |
| CN(Cc1cccnc1)Cc1cn2c(n1)CN(C1CCOC1)CC2.O=C(O)C(F)(F)F.O=C(O)C(F)(F)F.O=C(O)C(F)(F)F (stereo not given) | 86.19 |
| O=C(O)C(F)(F)F.O=C(O)C(F)(F)F.c1cncc(-c2ccc3c(c2)CCC32CCN(Cc3nccs3)CC2)c1 | 11.05 |
| COc1ccccc1C1Cn2ccnc2CN1Cc1c[nH]nc1C (stereo not given) | 158.2 |
